Reference: PubChem BioAssay (NCI)
Compounds without any hit were thinned out: in the full panel of roughly 83,000, 20% have a hit.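 Method: cells in 96-well plates; compound added at one concentration; 48 h incubation; percent growth measured; values under 10 scored active.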 A number with no mark means an inactive call. The source made the active and inactive calls.

Key:
Assay in all cases: NCI-60 one-dose screen, 48 h (100 = growth as untreated, 0 = no growth, -100 = all killed)
Settings in all cases: 10 µM unless noted
SR leukemia = system: SR leukemia
OVCAR-8 ovarian = system: OVCAR-8 ovarian
OVCAR-5 ovarian = system: OVCAR-5 ovarian
OVCAR-4 ovarian = system: OVCAR-4 ovarian
SK-OV-3 ovarian = system: SK-OV-3 ovarian
IGROV1 ovarian = system: IGROV1 ovarian
OVCAR-3 ovarian = system: OVCAR-3 ovarian
HS 578T breast = system: HS 578T breast
NCI/ADR-RES ovarian = system: NCI/ADR-RES ovarian
RPMI-8226 leukemia = system: RPMI-8226 leukemia

Row | Structure (SMILES) | growth (SR leukemia) | growth (OVCAR-8 ovarian) | growth (OVCAR-5 ovarian) | growth (OVCAR-4 ovarian) | growth (SK-OV-3 ovarian) | growth (IGROV1 ovarian) | growth (OVCAR-3 ovarian) | growth (HS 578T breast) | growth (NCI/ADR-RES ovarian) | growth (RPMI-8226 leukemia)
1 | Cc1ccc(NC2CC(=O)N(c3c(C)cc(C)cc3C)C2=O)c(C)c1 (stereo not drawn) | 95.3% | 107% | 104% | 98.6% | 121% | 93.9% | 115% | 104% | 106% | –
2 | Cc1cc(N=O)cc(C(C)(C)C)c1O | 98.9% | 103% | 108% | 97.7% | 75.8% | 98.6% | 105% | 90.8% | 99.3% | –
3 | O=C(/C=C/c1ccc2ccccc2c1)Nc1ncc(Cc2ccccc2)s1 | 16.9% | 59.8% | – | -37.5% (active) | 87.8% | 55.6% | 10% | 29.2% | 32.3% | –
4 | CN(CSc1ccc(Cl)cc1)c1ccc(CSc2ccc(Cl)cc2)cc1 | – | 93.3% | 120% | 67.9% | 108% | 42.9% | 62.6% | 93.3% | 91.7% | 18%
5 | O=C(O)/C(=C/c1ccc(O)cc1)c1ccccc1 | – | 95.7% | 84.4% | 98.7% | 112% | 99% | 103% | – | 94.6% | –
6 | CCSc1ncnc2c1ncn2C1OC(CO)C(O)C1O (stereo not drawn) | – | 29.5% | 29.5% | 46.1% | 41.3% | 2.14% (active) | 23.4% | – | 25.4% | 38.5%
7 | CN1CCN(c2ccc3nc(-c4[nH]ncc4Nc4ncnc5c4OCCCN5)[nH]c3c2)CC1 | 3.46% (active) | – | -61.4% (active) | -35.2% (active) | -21.5% (active) | -21.4% (active) | -32.2% (active) | -5.79% (active) | -6.16% (active) | –
8 | COc1ccc(OCC(CO)N2CCN(c3ccccc3)CC2)cc1 (stereo not drawn) | – | – | 103% | 92.4% | 106% | 112% | 102% | – | 99.9% | 131%
9 | Cc1cc(C)nc(NC(N)=NCCc2ccccc2)n1 | 19.2% | 53.4% | 72% | – | 46.7% | 40% | 33.5% | 45.3% | 85.9% | –
10 | CCCCC/C(=C\c1ccccc1)C1OC(C)C(C)O1 (stereo not drawn) | 99.4% | 96.3% | 93.7% | 108% | 96.7% | 112% | 101% | – | 100% | –
11 | O=c1[nH]c(=S)[nH]c2nc[nH]c12 | – | 95.2% | 90.5% | 107% | 112% | 105% | 115% | – | 95.1% | 99.2%
12 | O=C1C(Cl)=C(Nc2ccc(S(=O)(=O)c3ccc(NC4=C(Cl)C(=O)c5ccccc5C4=O)cc3)cc2)C(=O)c2ccccc21 | – | -61.8% (active) | 100% | -84.9% (active) | 78.9% | -18.5% (active) | -98.4% (active) | – | 43.6% | 5.2% (active)
13 | OCC1OC(n2cnc3c(Cl)ncnc32)CC1O (stereo not drawn) | – | 104% | 101% | 120% | 104% | 98.9% | – | 108% | 118% | 98.3%
14 | N=C(N)c1ccc(-c2ccc(-c3cc(F)cc(F)c3)o2)nc1 | 7.21% (active) | 97.5% | 88.9% | 96.2% | – | 88.6% | 95.6% | 87.8% | 94.6% | –
15 | Nc1c2c(nc3ccc(Cl)cc13)CC(c1ccc(O)cc1)CC2=O (stereo not drawn) | 31.8% | 75.5% | – | 81.3% | 68.7% | 49.3% | 25.3% | 46.1% | 25.1% | –
16 | Cn1cc(-c2nc(-c3c[nH]c4ncccc34)cs2)c2cc(Br)ccc21 | – | 104% | 82.9% | – | 91.9% | 76% | 118% | 98% | 75% | 72.6%
17 | CC1(n2nnnc2N2CCCN(c3ncccc3N)CC2)CCC1 | 79.1% | – | 98.7% | 97.2% | – | 99.7% | 106% | 97.5% | 103% | –
18 | COc1ccc2nc(-c3c(-c4ccccc4)nc4ncccn34)[nH]c2c1 | 90.3% | – | 97.9% | 93.2% | 109% | 111% | 108% | – | 108% | –
19 | CC(=O)OC(C)COc1ccc(-c2ccccc2)cc1 (stereo not drawn) | 97.1% | 95.9% | – | – | 109% | 112% | 107% | 103% | 118% | –
20 | CC(C)(C)CC(C)(C)c1ccc(OCCOCC[N+](C)(C)CC(=O)[O-])cc1 | 94.8% | 105% | 102% | – | 109% | 100% | 113% | 114% | 111% | –
